Experimental data from ChEMBL document CHEMBL5308541, “MAIP: An Open-Source Tool to Enrich High-Throughput Screening Output and Identify Novel, Druglike Molecules with Antimalarial Activity” (ACS Med Chem Lett, 2023).
Hit rate of the full screen: of about 4,800 compounds, about 410 (8.5%) showed an effect of 50% or more. Only a selection was taken, and strong results are over-represented in it overall.

System: Plasmodium falciparum
Experiment: Confirmatory screen in NF54 pLDH assay, in single point, at 2uM, 72h
Format: functional, Erythrocyte
Conditions: timepoint 72 hour

Compared with CN1CCC(N(Cc2ccccc2)C(=O)c2cc3cnccc3[nH]2)CC1, Nc1nc(NCC2CCN(CCc3ccccc3)CC2)cc([C@H]2C[C@@H](N)C2)n1 is lower in “% Inhibition” value: 58% for the first, 26% for the second.

First: Cc1cc(N2CCC(NC3CCNC(c4ccccc4)C3)CC2)nc(C)n1 (stereo not given)
Second: Cc1cc(N2CCC(NC3CCCC3Cc3ccc(F)cc3)CC2)nc(N)n1 (stereo not given)
The “% Inhibition” value of the first is lower: 33% for the first, 103% for the second.

Compared with O=C(NCC1CC1)c1cc2c(OCc3ccc(Cl)cc3)cccc2[nH]1, Nc1ccnc2ccc(-c3ccc(C(=O)NCC4CCOCC4)cc3)cc12 is higher in “% Inhibition” value: 53% for the first, 102% for the second.

First: Cc1cc(NC[C@H](O)COc2ccc(F)cc2)nc2ccccc12
Second: c1ccc2c(Nc3ccc4[nH]cnc4c3)c3ccccc3nc2c1
The “% Inhibition” value of the first is lower: 81% for the first, 102% for the second.

Going from N#Cc1ccc(N2C[C@H](COCC3CC3)C3(CCN(Cc4cccc(O)c4)CC3)C2)cc1C(F)(F)F to Cc1ccccc1-c1cccc(N2CCC(NCC3CCNCC3)CC2)c1, the “% Inhibition” value rises from 89% to 100%.

Compared with COCCCN1CCC(Nc2ncnc3cc(C)c(C)cc23)CC1, CCCN1CCC(Nc2cc(C)nc3ccccc23)CC1 is lower in “% Inhibition” value: 94% for the first, 89% for the second.

Going from CC1(N2CCC2)CCC(NC[C@H]2CCN(Cc3ccccc3)C2)CC1 (stereo not given in full) to c1ccc(CN2CCC(CCNC[C@@H]3CCCN4CCCC[C@H]34)CC2)cc1, the “% Inhibition” value falls from 66% to 63%.

Compared with Cn1nnc(C(=O)N2CCCCC23CCCCCC3)n1, CC(C)c1ccc(-c2nc(CN3CCCCC3)cc(CN3CCCCC3)c2O)cc1 is higher in “% Inhibition” value: 59% for the first, 92% for the second.

First: Cc1ccc2[nH]c(-c3cc4n(n3)CCN(c3ccnc(N)n3)C4)nc2c1C
Second: COc1ccc2cc(-c3cc(N)ccn3)[nH]c2c1
The “% Inhibition” value of the first is higher: 97% for the first, 89% for the second.

Compared with CCN(Cc1cnn(-c2cccc(Cl)c2)c1)CC1CCN(C2CCN(C)CC2)CC1, CCN(Cc1[nH]c2ccc(Cl)cc2c1C)CC1CCN(C2CCN(C)CC2)CC1 is higher in “% Inhibition” value: 92% for the first, 102% for the second.

First: COc1ccc(-c2cc(-c3ccccc3O)n([C@@H]3C(=O)Nc4ccc(Br)cc43)n2)cc1
Second: COc1ccc2[nH]cc(-c3ccc(N)nc3)c2c1
The “% Inhibition” value of the first is higher: 46% for the first, -21% for the second.

Going from CC(C)c1ccc(-c2noc(CCN3CCN(CCCN(C)C)CC3)n2)cc1 to CCN1CCN(C[C@@H](C)CNCc2cc(-c3ccccc3)ccc2OC)CC1, the “% Inhibition” value falls from 30% to -4%.

Going from c1ccc(CNc2ccc(-c3noc(C45CCCN(CCC4)C5)n3)cn2)cc1 to O[C@H](COc1ccccc1CNCc1cc(-c2ccccc2)[nH]n1)CN1CCCCC1, the “% Inhibition” value rises from 99% to 103%.

Going from CCCc1cccc(CNC2CCN(C3CCN(C)CC3)CC2)c1 to C[C@@H](CNC1CCN(C2CCN(C)CC2)CC1)c1cccc(Cl)c1, the “% Inhibition” value rises from 71% to 103%.

First: CN1CCN(CCNC2CCN3CCCC3C2)C(c2ccccc2)C1 (stereo not given)
Second: CN1CCN(CCCCNC2CC3CCC(C2)N3Cc2ccccc2)CC1 (stereo not given)
The “% Inhibition” value of the first is lower: 28% for the first, 41% for the second.

Compared with Brc1cccc(NCCNC2CCN(Cc3cccnc3)CC2)c1, c1cncc(-c2ccc(CNC3CCN(Cc4cccs4)CC3)cc2)c1 is higher in “% Inhibition” value: 41% for the first, 86% for the second.

Going from CN1CCN(CCOc2ccccc2CN(C)Cc2cc3cc(F)ccc3[nH]2)CC1 to COc1ccc(CNCc2cc3ccccc3[nH]2)cc1CN(C)C, the “% Inhibition” value falls from 104% to 36%.

First: CN(c1ccccc1)c1ccc(CN2CCN([C@H]3CCNC3)CC2)cc1
Second: CN1CCN(CC2CCN(c3ccnc4ccccc34)CC2)CC1
The “% Inhibition” value of the first is lower: 0% for the first, 103% for the second.

Going from CN1CCC[C@H](CN2CCN(Cc3cc4n(n3)CCCNC4)CC2)C1 to COc1ccc2c(N3CC[C@H](CN4CCCC4)C3)ccnc2c1, the “% Inhibition” value rises from -7% to 102%.

Going from Fc1ccc(N2CCC(N[C@@H]3COC4(CCNCC4)C3)CC2)cc1F to N[C@H]1CC[C@@H](NC2CCN(c3ccc(F)c(F)c3)CC2)CC1, the “% Inhibition” value rises from 6% to 35%.

First: Cc1nc2ccc(CNC3CCN(c4ccc(F)c(F)c4)CC3)cc2[nH]1
Second: Cc1ccn2cc(-c3ccc(N4CCC(NCc5cccnc5)CC4)cc3)nc2c1
The “% Inhibition” value of the first is lower: 64% for the first, 102% for the second.

First: CN(CCCn1ccnc1)c1ccnc2cc(Br)ccc12
Second: Nc1ccnc(-c2cccc3[nH]ccc23)c1
The “% Inhibition” value of the first is higher: 98% for the first, 0% for the second.

Compared with Cc1cccc(Nc2ccnc(Nc3ccc(N4CCN(C)CC4)cc3)n2)c1, CNc1nc(C)c(-c2ccnc(Nc3cccc(S(C)(=O)=O)c3)n2)s1 is lower in “% Inhibition” value: 99% for the first, 45% for the second.

Going from CNc1nc(N2CCN(CC(=O)NC3CCCCC3)CC2)nc2ccccc12 to Cn1cncc1[C@@H]1CNC[C@H]1CNC(=O)c1ccccc1NC1CCCCC1, the “% Inhibition” value rises from 26% to 73%.

Compared with O=C(Nc1cnc2c(c1)COCC2)c1cc2c(OC(F)(F)F)cccc2[nH]1, O=C(NCc1ccc(N2CCNCC2)c(F)c1)c1ccc(-c2noc(C(F)(F)F)n2)cc1 is lower in “% Inhibition” value: 102% for the first, 54% for the second.

First: O[C@H]1CCN(Cc2cccc(NCc3cn4ccnc4s3)c2)C1
Second: O[C@H]1CCN(Cc2ccccc2CNc2cccc(-n3ccnc3)n2)C1
The “% Inhibition” value of the first is lower: 45% for the first, 101% for the second.

First: CCN1CCC[C@H](Nc2cccc(-n3ccnc3)n2)C1
Second: Cc1ccccc1-c1cccc(CNCCCN2CCC[C@H](O)C2)c1
The “% Inhibition” value of the first is higher: 32% for the first, 17% for the second.

Compared with OCCN1CCC(NCCc2cc(Cl)cc(Cl)c2)CC1, CN(C)C1CCN(CCN[C@H]2CCc3ccc(F)cc32)CC1 is higher in “% Inhibition” value: 30% for the first, 97% for the second.

Going from O=C1C2CCCCC2C(c2c(-c3ccccc3)[nH]c3ccccc23)N1Cc1ccccc1 (stereo not given) to FC(F)(F)c1ccc(-c2c(-c3ccccc3)ncn2Cc2ncn[nH]2)cc1, the “% Inhibition” value falls from 33% to 7%.

Compared with COc1cc2nc(NCC3(N4CCN(C)CC4)CCCC3)cc(C)c2cc1OC, Cc1nc(N2CCN(C)CC2)cc(N2CCN(S(=O)(=O)c3ccccc3C(F)(F)F)CC2)n1 is lower in “% Inhibition” value: 103% for the first, 56% for the second.

Compared with Cc1ccc2[nH]c(CNC[C@@H](CO)C3CCC3)cc2c1C, Cc1cc(NC[C@H]2CN(CC(C)C)CCO2)c2ccccc2n1 is lower in “% Inhibition” value: 80% for the first, 28% for the second.

Going from CC(C)CCOc1ccc2[nH]c(-c3cc(N4CCC[C@@H]4CS(C)(=O)=O)ccn3)cc2c1 to COc1ccc2cc(NC(=O)c3cc(-c4c(C)nn(C)c4C)[nH]n3)cnc2c1, the “% Inhibition” value falls from 98% to 81%.

For Oc1cccc2c1CCC[C@@H]2NCc1ccc2occc2c1, the “% Inhibition” value was 55%.
